According to PubChem BioAssay (NCI):
About 83,000 compounds went through this panel and 20% of them were active in at least one assay; those are over-represented in the sample as a whole.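 48-hour exposure, single concentration, 96-well plates; percent growth endpoint where 0 means no net growth. Active: below 10.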 Unmarked numbers belong to inactive results. Calls of active or inactive are those of the source.

Tested on: OVCAR-5 ovarian
Assay: NCI-60 one-dose screen, 48 h (100 = growth as untreated, 0 = no growth, -100 = all killed)
Details: 10 µM unless noted

Q: With `COc1ccc(C(=O)N2CCN(C(=O)c3cc(OC)c(OC)c(OC)c3)CC2)cc1OCCCCOc1cc2c(cc1OC)C(=O)N1CCC[C@H]1C=N2` as the molecule, how does the growth read?
A: 111%

Q: For `Cn1c(-c2nonc2NC(=O)c2ccc(F)cc2)nc2ccccc21`, which growth is on record?
A: 117%

Q: With `O=C(NCCCN1CCN(CCCNC(=O)C2CCCCC2)CC1)C1CCCCC1` as the molecule, how does the growth read?
A: 104%

Q: Which growth does the source give for `c1cc(-c2ccc3c(c2)OCO3)n2nccc2n1` here?
A: 94.2%

Q: For `O=C(CN1CCN(c2cc3c(cc2F)c(=O)c(C(=O)O)cn3C2CC2)CC1)Nc1ccc(C(=O)/C=C/c2ccc(Cl)cc2)cc1`, which growth is on record?
A: 115%

Q: For `CC(Cc1nnc(SCC(=O)Nc2ccc(I)cc2)n1N)c1ccccc1` (stereo not drawn), which growth is on record?
A: 84.4%

Q: For `Cc1ccc2c(c1)C(C)Cc1c(ncnc1-n1cnc3ccccc31)N2C` (stereo not drawn), which growth is on record?
A: 42.8%

Q: How did the growth turn out when `CC1CCc2c(sc(NC(=O)CSc3nnc4ccccn34)c2C(N)=O)C1` (stereo not drawn) was run?
A: 99.7%

Q: Which growth does the source give for `CC(=O)c1cc(C(=O)c2ccc3c(c2)Sc2ccccc2N3)c2cc(C)ccn12` here?
A: 41.2%

Q: How did the growth turn out when `CN(C)c1nc(N)c(N=O)c(N)n1` was run?
A: 111%

Q: How did the growth turn out when `CC[C@H](C)[C@H]1NC(=O)[C@@H](N[C@](C)(O)[C@@H](N)CC(C)C)[C@@H](C)OC(=O)[C@H](Cc2ccc(OC)cc2)N(C)C(=O)[C@@H]2CCCN2C(=O)[C@H](CC(C)C)NC(=O)[C@@H](C)C(=O)[C@H](C(C)C)OC(=O)C[C@@H]1O` was run?
A: -14.9% (active)

Q: With `Cc1nc2scc(-c3ccccc3)n2c(=O)c1CCO` as the molecule, how does the growth read?
A: 109%

Q: With `Cc1ccc(Cn2c(-c3nonc3N)nc3ccccc32)cc1` as the molecule, how does the growth read?
A: 81.2%

Q: `COc1cc(Cn2c(-c3nonc3N)nc3ccccc32)ccc1C` was tested. Which growth did it give?
A: 34%

Q: `COc1ccc(/C=N/NC(=O)Cn2c(Cc3cccc4ccccc34)nc3ccccc32)cc1` was tested. Which growth did it give?
A: 96%

Q: `Cc1ccc(Cn2c(-c3cccs3)nc3ccccc32)cc1` was tested. Which growth did it give?
A: 98.8%

Q: How did the growth turn out when `Cc1ccc(OCCn2c(C)nn(-c3ccc(Cl)cc3)c2=O)cc1` was run?
A: 113%

Q: `COc1ccc(-c2nc(-c3ccccc3)c(-c3ccccc3)n2C2CC2)cc1OC1CCCCC1` was tested. Which growth did it give?
A: 83%

Q: Which growth does the source give for `COc1cc(/C=C2\CCCC3=C2NC(C)=NC3c2cc(OC)c(OC)c(OC)c2)cc(OC)c1OC` (stereo not drawn) here?
A: 10.8%

Q: For `CCN1C(=O)N[C@H]2[C@@H]3NC(=O)c4ccc(Cl)n4[C@@H]3C[C@]21O`, which growth is on record?
A: 24.5%

Q: How did the growth turn out when `CC(C(=O)n1cc(-c2ccccc2)c(-c2ccccc2)c1)c1ccccc1` (stereo not drawn) was run?
A: 106%

Q: Which growth does the source give for `CC(Br)C(OC(=O)c1ccccc1Cl)c1cc2c(cc1Br)OCO2` (stereo not drawn) here?
A: 89.6%

Q: With `CCC(c1cccc(Br)c1)C(C(=O)O)c1ccc(OC)cc1` (stereo not drawn) as the molecule, how does the growth read?
A: 109%

Q: How did the growth turn out when `COC(=O)CCCCN=Cc1c(O)c(O)c(C(C)C)c2cc(C)c(-c3c(C)cc4c(C(C)C)c(O)c(O)c(C=NCCCCC(=O)OC)c4c3O)c(O)c12` was run?
A: 17.8%

Q: For `Cc1cc(C(=O)CSc2nc3ccccc3c(=O)[nH]2)c(C)n1C`, which growth is on record?
A: 90.8%

Q: With `Cn1cc(C=O)c2ccccc21` as the molecule, how does the growth read?
A: 101%

Q: `CC(=O)N1Cc2ccccc2C(C)Cc2cc(Cl)ccc21` (stereo not drawn) was tested. Which growth did it give?
A: 99.1%

Q: For `Cn1c(=O)c2c(nc3n2CCN(CCc2ccc(OCCN4CCOCC4)cc2)C3)n(C)c1=O`, which growth is on record?
A: 103%

Q: `O=C(/C=C/c1ccccc1)n1c(-c2ccc(Cl)cc2)nc2ccccc21` was tested. Which growth did it give?
A: -48.1% (active)

Q: How did the growth turn out when `COc1cc(C2CC(c3c(C)[n+]([O-])c4ccccc4[n+]3[O-])=NN2)cc(OC)c1OC` (stereo not drawn) was run?
A: 100%

Q: `CCOC(=O)c1cc(/C(=N\O)c2cc(OC)c(OC)c(OC)c2)n2c(C)cccc12` was tested. Which growth did it give?
A: 73.2%

Q: `COC(=O)CCCCCCN=Cc1c(O)c(O)c(C(C)C)c2cc(C)c(-c3c(C)cc4c(C(C)C)c(O)c(O)c(C=NCCCCCCC(=O)OC)c4c3O)c(O)c12` was tested. Which growth did it give?
A: 21.7%

Q: How did the growth turn out when `COc1ccc(/C(=N/O)c2cc(OC)c(OC)c(OC)c2)c(OC)c1N` was run?
A: 71.9%

Q: Which growth does the source give for `COc1ccc(-n2c(C)cc(-c3ccccc3)c2C)cc1` here?
A: 63.8%

Q: For `N#CC1=C(N)OC2=C(C(=O)CCC2)C1c1ccco1` (stereo not drawn), which growth is on record?
A: 104%

Q: With `C=CCc1cc(Cl)cc2c(OC(C)=O)c(C(C)=O)c(-c3ccccc3)nc12` as the molecule, how does the growth read?
A: 111%

Q: `COc1cc(/C=C/C(=O)c2ccc(NC(=O)CN3CCN(c4cc5c(cc4F)c(=O)c(C(=O)O)cn5C4CC4)CC3)cc2)cc(OC)c1OC` was tested. Which growth did it give?
A: 16.9%

Q: `COc1ccc(/C(=N\O)c2cc(OC)c(OC)c(OC)c2)c(OC)c1N` was tested. Which growth did it give?
A: 47.8%
